PubChem BioAssay (NCATS)
Results filed as inconclusive are left out. A call without a number means that no potency is given here. Activity calls are given as the source filed them. Calls come from the whole dose curve; as a rule, active = well fitted cell-killing curve with a large enough effect; inconclusive = small, poorly fitted or top-dose-only effect; inactive = flat fitted curve, though single readings scatter.

Assay: qHTS of pediatric cancer cell lines to identify multiple opportunities for drug repurposing: Primary screen for U-2 OS cells (AID 1347096); note: nearly all actives have a fitted effect of over 50% in size
Conditions: U-2 OS viability, CellTiter-Glo luminescence, 48 h; series mostly up to 46 µM
Source text: Drug repurposing or repositioning has been offered as a strategy for drug development in oncology programs. This approach has special potential for childhood cancers and other rare or orphan diseases, where the expected return on new drug development has been a disincentive to pharmaceuticals.
In this project we exploit the poly-pharmacology of drugs to discover new indications via phenotypic screening of a panel of 19 well-characterized cell lines derived from solid tumors seen in children and adolescents. The goal is to identify approved drugs with previously unrecognized anticancer properties that has the potential to reveal new mechanisms and biological processes involved in carcinogenesis or drug resistance. We employed a titration-based paradigm (quantitative high-throughput screening or qHTS), where all compounds were tested at multiple concentrations for their effect on cell viability. Concentration-response curves (CRCs) were derived directly from the primary screen, and both potency and efficacy values were used to identify compounds with robust bioactivity profiles. We screened the NIH Chemical Genomics Center (NCGC) Pharmaceutical Collection (NPC) and Mechanism Interrogation Plate (MIPE) small molecule collections of approved and investigational compounds against these cell lines; and measured metabolically active cells after 48 hours of compound treatment as a proxy for cell viability.
Assay Submitter: Nathalia J. Martinez, National Center for Advancing Translational Sciences, National Institutes of Health, Rockville, MD, USA; email: natalia.martinez@nih.gov
[1] Shen, M et al. Quantitative high-throughput phenotypic screening of pediatric cancer cell lines identifies multiple opportunities for drug repurposing. Oncotarget 2017 Dec 19;9(4):4758-4772. PMID 29435139.
The cells were obtained from University of North Carolina (UNC), Pediatric Preclinical Testing Program (PPT), and Coriell Institute (CI).
qHTS cell viability assay:
Cells were assayed in growth media at a density of 500-1,000 cells/well. Five microliters of cells were dispensed into 1,536-well, white, solid-bottom, TC-treated plates (Greiner Bio One) using a multidrop dispenser and incubated at 37 degrees C, 5% CO2, under a humidified atmosphere for 5 hours. Twenty-three nanoliters of compounds and controls (neutral control DMSO or positive control bortezomib at final concentration of 2.3 µM) were subsequently transferred by Kalypsys pintool. For primary screens, the MIPE collection was tested at 11-point dilutions (final concentrations range from 0.78 nM to 46 µM) and the NPC collection at 8-point dilutions (final concentrations range from 0.59 nM to 46 µM). Compounds tested in follow-up screens were assayed at 11-point dilutions. Cells were incubated for 48 hours, followed by addition of 3 µL of CellTiter-Glo (Promega). After a 15 min incubation at room temperature, samples were analyzed for luminescence intensity using a ViewLux High-throughput CCD imager equipped with clear filters.
Potency is the fitted concentration of half-maximal effect.

Row | Structure (SMILES) | Potency
1 | CC(=O)NC[C@H]1CN(c2ccc(N3CCOCC3)c(F)c2)C(=O)O1 | inactive
2 | CC1Cc2ccccc2N1NC(=O)c1ccc(Cl)c(S(N)(=O)=O)c1 (stereo not given) | inactive
3 | O=c1cc(N2CCOCC2)oc2c(-c3ccccc3)cccc12 | inactive
4 | O=C(O)c1cn(-c2ccc(F)cc2)c2cc(N3CCNCC3)c(F)cc2c1=O | inactive
5 | CN(C)CCc1c[nH]c2ccc(Cn3cncn3)cc12 | inactive
6 | COCCCOc1ccnc(CS(=O)c2nc3ccccc3[nH]2)c1C (stereo not given) | inactive
7 | CCN(CC)CCOc1ccc(Nc2ncc3cc(-c4c(Cl)cccc4Cl)c(=O)n(C)c3n2)cc1 | 1.18 µM (active)
8 | CC1(C)CCC(C)(C)c2cc(NC(=O)c3ccc(C(=O)O)cc3)ccc21 | inactive
9 | Cc1ccc(NC(=O)c2ccc(CN3CCN(C)CC3)cc2)cc1Nc1nccc(-c2cccnc2)n1 | inactive
10 | Nc1ncn([C@H]2C[C@H](O)[C@@H](CO)O2)c(=O)n1 | inactive
11 | N=C(N=C(N)N)N1CCOCC1 | inactive
12 | CC1(C)C(=O)N(CCN2CCC(C(=O)c3ccc(F)cc3)CC2)c2ccccc21 | inactive
13 | CN(C)c1ccc(O)c2c1C[C@H]1C[C@H]3[C@H](N(C)C)C(=O)C(C(N)=O)=C(O)[C@@]3(O)C(=O)C1=C2O | inactive
14 | CCCCN(CCCC)CCC(O)c1cc2c(Cl)cc(Cl)cc2c2cc(C(F)(F)F)ccc12 (stereo not given) | inactive
15 | Cc1cccc(C#Cc2ccccc2)n1 | inactive
16 | O=C(O)c1cccc(-c2noc(-c3ccccc3F)n2)c1 | inactive
17 | COc1cc2nc(N3CCN(C(=O)C4CCCO4)CC3)nc(N)c2cc1OC (stereo not given) | inactive
18 | COC(=O)N[C@H](C(=O)N[C@@H](Cc1ccccc1)[C@@H](O)CN(Cc1ccc(-c2ccccn2)cc1)NC(=O)[C@@H](NC(=O)OC)C(C)(C)C)C(C)(C)C | inactive
19 | O=C1c2c(O)cc(O)cc2OC(c2ccc(O)c(O)c2)C1O (stereo not given) | inactive
20 | C[C@]12CCC(=O)C=C1CC[C@@H]1[C@H]2[C@@H](O)C[C@@]2(C)[C@H]1CC[C@]2(O)C(=O)CO | inactive

Row | Structure (SMILES) | Potency
21 | COCCCN1CCC(NC(=O)c2cc(Cl)c(N)c3c2OCC3)CC1 | inactive
22 | CN(C)C(=O)COC(=O)Cc1ccc(OC(=O)c2ccc(N=C(N)N)cc2)cc1 | inactive
23 | CNC[C@H](O)c1ccc(O)c(O)c1 | inactive
24 | CNC[C@@H](O)[C@@H](O)[C@H](O)[C@H](O)CO | inactive
25 | CCCS(=O)c1ccc2nc(NC(=O)OC)[nH]c2c1 (stereo not given) | inactive
26 | C[C@H](Cn1cnc2c(N)ncnc21)OCP(=O)(O)O | inactive
27 | COc1c2occc2cc2ccc(=O)oc12 | inactive
28 | C=CCc1cc(OC)c(O)c(C(=O)NCCO)c1 | inactive
29 | COc1c(O)cc2c(c1O)[C@@H]1O[C@H](CO)[C@@H](O)[C@H](O)[C@H]1OC2=O | inactive
30 | CCCc1cc(=O)[nH]c(=S)[nH]1 | inactive
31 | CCN(CC)CCOc1ccc(Cc2ccccc2)cc1 | inactive
32 | NS(=O)(=O)c1cc(C(=O)O)c(NCc2ccco2)cc1Cl | inactive
33 | CCN(CCO)CCCC(C)Nc1ccnc2cc(Cl)ccc12 (stereo not given) | inactive
34 | CC1=C(C)C(=O)C(C(CCCCCC(=O)O)c2ccccc2)=C(C)C1=O (stereo not given) | inactive
35 | O=C(OC1C[C@H]2CC[C@@H](C1)[N+]21CCCC1)C(O)(c1ccccc1)c1ccccc1 (stereo not given in full) | inactive
36 | O=C(NCCO[N+](=O)[O-])c1cccnc1 | inactive
37 | CC(=O)O[C@H]1C(=O)[C@@]2(C)C([C@H](OC(=O)c3ccccc3)[C@]3(O)C[C@H](OC(=O)[C@H](O)[C@@H](NC(=O)c4ccccc4)c4ccccc4)C(C)=C1C3(C)C)[C@]1(OC(C)=O)CO[C@@H]1C[C@@H]2O (stereo not given in full) | inactive
38 | C[C@@H](c1ncncc1F)[C@](O)(Cn1cncn1)c1ccc(F)cc1F | inactive
39 | CCOC(=O)c1c(C)n(C)c2ccc(O)cc12 | inactive
40 | Cc1cc(O)c2c(c1)C(=O)c1cc(O)cc(O)c1C2=O | inactive
